Drawing on PubChem BioAssay (NCATS), this text covers Potency for twelve compounds.

Inconclusive results are not listed. Where a call stands in place of a potency, no number is given. The source made the active and inactive calls. Calls come from the whole dose curve; as a rule, active = well fitted inhibition curve with a large enough effect in the signal ratio, with a control signal flat (not every such curve was filed as active); inconclusive = small, poorly fitted or top-dose-only effect, or effect the other way, or a change in a side signal; inactive = flat fitted curve, though single readings scatter; the % refers to the signal ratio.
Potency is the fitted concentration of half-maximal effect.

The nature of the assay: qHTS Assay for Identification of Small Molecule Antagonists for NFkB Signaling Pathway (AID 895). Particulars: NFkB beta-lactamase reporter cells, FRET ratio 460/530; series mostly up to 38.3 µM. The essentials:
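Beta-lactamase reporter read-out (460 and 530 nm emission ratio, 405 nm excitation, 2 hrs substrate loading RT) after 5 hr stimulation with 10 pM TNF alpha in compound-treated NFkB-bla ME-180 cells in low-serum medium.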
For orientation: In qHTS, concentration-response curves come from the screen itself.
As to `COc1ccc2c(c[n+](C)c3c4cc5c(cc4ccc23)OCO5)c1OC`, the Potency is 11.2 µM (active).
For the compound `NCCc1c[nH]c2ccccc12`, the Potency was 12.6 µM (active).
Consider `CNCCc1c[nH]c2ccc(O)cc12`, for which the Potency result was “inactive”.
For the compound `CCCN(CCC)[C@@H]1CCc2ccc(O)cc2C1`, the Potency result was “inactive”.
In the case of `O=C1CCCN1CC#CCN1CCCC1` it was “inactive”; in that of `O=C(O)CC[N+](=O)[O-]`, “inactive”; in that of `Cn1cnc(CCN)c1`, “inactive”.
As for `C[C@@H]1O[C@H](C[N+](C)(C)C)C[C@H]1O`, the Potency entry was “inactive”.
On to `CN[C@@H]1C[C@@H](c2ccc(Cl)c(Cl)c2)c2ccccc21`, for which the Potency was 8.91 µM (active).
As for `NCCc1c[nH]c2ccc(O)cc12`, the Potency entry is “inactive”.
In the case of `C[C@]12N[C@H](Cc3ccccc31)c1ccccc12`, the Potency result was “inactive”.
As to `CCCN1CCO[C@@H]2c3cc(O)ccc3OC[C@H]21`, the Potency result was “inactive”.
